Only some compounds are listed: those with a hit (about 7.4% of all), similar ones and a draw of the others.
TSHR ag = TSH receptor (human) agonism | HEK293-CNG-TSHR cells (CNG channel as cAMP sensor), membrane potential dye, cAMP | 73,000 tested, 0.48% active | P16473 | Potency, µM (titrated, usually from 57.1 µM), for the others: at the highest dose activation, hits mostly activators | AID 926; active = well fitted activation curve with a large enough effect in the main read-out, with a control signal flat, not every such curve was filed as active; inconclusive = small, poorly fitted or top-dose-only effect, or a change in a side signal; inactive = no such curve, though single readings can be large or run the other way; % of control where 0% means no effect;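 also: the control signal comes from parental cells without the receptor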
Target sequence (P16473 whole entry, looked up): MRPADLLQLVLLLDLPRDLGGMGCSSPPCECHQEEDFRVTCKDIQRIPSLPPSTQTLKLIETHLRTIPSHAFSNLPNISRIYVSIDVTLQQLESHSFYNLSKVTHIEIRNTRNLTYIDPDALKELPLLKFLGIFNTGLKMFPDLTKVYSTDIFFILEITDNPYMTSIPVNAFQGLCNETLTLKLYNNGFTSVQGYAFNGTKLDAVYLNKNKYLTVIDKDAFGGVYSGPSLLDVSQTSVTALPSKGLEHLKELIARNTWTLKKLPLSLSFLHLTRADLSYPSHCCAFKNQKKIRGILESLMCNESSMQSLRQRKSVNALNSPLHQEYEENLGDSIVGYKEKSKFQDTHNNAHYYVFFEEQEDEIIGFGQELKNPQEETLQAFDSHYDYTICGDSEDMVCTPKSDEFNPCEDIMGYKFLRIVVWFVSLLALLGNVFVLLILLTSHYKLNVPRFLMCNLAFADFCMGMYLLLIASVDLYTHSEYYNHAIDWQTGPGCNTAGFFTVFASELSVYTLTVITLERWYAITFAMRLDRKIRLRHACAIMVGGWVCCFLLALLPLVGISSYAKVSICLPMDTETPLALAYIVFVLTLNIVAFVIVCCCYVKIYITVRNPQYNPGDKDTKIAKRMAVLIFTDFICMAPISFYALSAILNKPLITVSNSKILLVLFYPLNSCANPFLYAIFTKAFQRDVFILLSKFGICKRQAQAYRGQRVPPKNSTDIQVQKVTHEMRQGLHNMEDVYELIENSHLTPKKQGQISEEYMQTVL
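HEK 293 cells stably expressing TSHR and a cAMP-gated CNG channel; parental CNG-only cells as counterscreen. Cells preloaded 60 min with membrane potential dye plus 100 uM RO 20-1724, then compound 30 min; fluorescence read at 590 nm.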
ERK AVP block = inhibitors of vasopressin-stimulated ERK signaling pathway | HEK293-V1b, vasopressin-stimulated pERK AlphaScreen | Potency, µM (doses to about 57.5 µM), for the others: at the top dose activity, negative = inhibition, most hits filed as inhibitors | 72,000 tested, 0.99% active | AID 995; also: % is scaled to controls: 0 for no effect and ±100 for the full control effect; nearly all actives have a fitted effect of over 55% in size
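qHTS, compounds titrated on V1b-expressing HEK293 cells. Preincubation 30 min at 37C, vasopressin 25 nM for 5 min, lysis 10 min, bead incubation 5 hr at room temperature.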
CRE-bla Fsk = alters forskolin-stimulated CRE reporter signaling in CHO cells; CHO CRE-bla reporter (cAMP response element driving beta-lactamase), forskolin EC10, beta-lactamase ratio; Potency, µM (highest dose often 38.2 µM), inactives show at the highest dose activity change, negative = inhibition, most hits filed as activators; 71,000 tested, 2.5% active; AID 662; active = well fitted activation curve with a large enough effect in the signal ratio, with a control signal flat, not every such curve was filed as active; inconclusive = small, poorly fitted or top-dose-only effect, or effect the other way, or a change in a side signal; the % refers to the signal ratio; also: % of control where 0% means no effect
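Reporter-gene assay: CHO cells with beta-lactamase behind cAMP responsive elements, co-treated with compound and EC10 NKH 477 for 3 hours at 37 degrees Celsius. Activity came from the 460/530 nm CCF4 emission ratio.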
HEK293 cAMP ctrl = counter-screen for TSHR agonists: cAMP increase in parental HEK293; parental HEK293 CNG cAMP sensor, membrane potential fluorescence; Potency, µM (highest dose often 57.1 µM), inactives show top-dose activation, most hits filed as activators; 73,000 tested, 2.5% active; also: % of control where 0% means no effect; nearly all actives have a fitted effect of over 55% in size
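Parental HEK 293 cells stably expressing a cAMP-gated CNG channel were loaded with membrane potential dye containing 100 uM RO 20-1724 for 60 min. Compound added for 30 min; depolarization read as fluorescence intensity at 590 nm.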
Tau filament bind = tau filament binding; P10636; recombinant tau filaments, thioflavin S fluorescence, 15 h; filaments grown with octadecylsulfate alongside compound; Potency, µM (series often up to 57.1 µM), without a hit: at the top dose activity change, negative = inhibition; 71,000 tested, 2% active; AID 596;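 also: % is scaled to controls: 0 for no effect and ±100 for the full control effect; actives lower thioflavin S fluorescence by blocking filaments or displacing dye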
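Read-out: ThS fluorescence, 450 nm excitation/510 nm emission; lower signal marks blocked filament formation or displaced dye. Tau at 1 uM with 30 uM ODS, 10 uM ThS, 5 mM DTT, 100 mM NaCl, 10 mM HEPES pH 7.4; 15 h, 37 C.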
Numbers without * were called inactive; [ ] = dose if it differs, or a comment. Unless noted, calls follow the shape of the dose curve; as a rule, active = well fitted curve in the direction sought with a large enough effect; inconclusive = small, poorly fitted or top-dose-only effect, or another doubt; inactive = no such curve, though single readings can be large; an effect the other way counts as inactive or inconclusive. Potency is read from the fitted curve at half-maximal effect.

`Brc1ccc(OCCOCCN2CCOCC2)cc1` gave TSHR ag 25µM*, ERK AVP block 6%, CRE-bla Fsk 0%, HEK293 cAMP ctrl 19% and Tau filament bind 4%.
For CCc1nc(SCC(=O)Nc2ccccc2C(=O)OC)n[nH]1 the results were TSHR ag -2%, ERK AVP block -8%, CRE-bla Fsk inconclusive, HEK293 cAMP ctrl 7% and Tau filament bind -1%.
`CN(C)c1ccc(-c2nc(NCc3cccnc3)c3ccccc3n2)cc1` gave TSHR ag inconclusive, ERK AVP block 8%, CRE-bla Fsk inconclusive, HEK293 cAMP ctrl -53% and Tau filament bind inactive.
COc1ccccc1N(C(=O)c1snc(C(N)=O)c1N)C(C(=O)NC1CCCC1)c1ccco1 (configuration not stated) was read as TSHR ag inconclusive, ERK AVP block -4%, CRE-bla Fsk inconclusive, HEK293 cAMP ctrl 1µM* and Tau filament bind 0%.
For COc1ccc(-c2nc(C(N)=O)c3[nH]c(=O)n(-c4cccc(Cl)c4)c3n2)cc1OC the results were ERK AVP block inconclusive, CRE-bla Fsk inconclusive, HEK293 cAMP ctrl 27% and Tau filament bind inactive.
For COC(=O)N1CCC2(CCCN(C(=O)Nc3cccc(F)c3)C2)CC1 the results were TSHR ag 1%, ERK AVP block 28%, CRE-bla Fsk -4%, HEK293 cAMP ctrl -4% and Tau filament bind -3%.
O=C(CSc1nc(-c2ccccc2)nc2c1CCCC2)N1CCOCC1 was read as TSHR ag 13µM*, ERK AVP block -9%, CRE-bla Fsk 1%, HEK293 cAMP ctrl 23% and Tau filament bind -19%.
For COc1ccc(OC)c(NC(=O)C2CCCN2C(=O)C2CCC(C)CC2)c1 (configuration not stated) the results were TSHR ag 22%, CRE-bla Fsk 14%, HEK293 cAMP ctrl 0% and Tau filament bind 20µM*.
Screening Cc1nc2cnc(Nc3ccccc3)nc2n(CCC#N)c1=O returned TSHR ag inconclusive, ERK AVP block -1%, CRE-bla Fsk inconclusive, HEK293 cAMP ctrl inconclusive and Tau filament bind 0%.
For CN(C)CC(C)(C)CNC(=O)c1ccc(-n2c(=O)c(=O)[nH]c3ccccc32)cc1 the results were TSHR ag 10% and HEK293 cAMP ctrl -19%.
Cc1ccc(Nc2nc(C)c(CCC(C)C)c(=O)[nH]2)cc1 was read as TSHR ag 4%, ERK AVP block 3%, CRE-bla Fsk 3%, HEK293 cAMP ctrl 2% and Tau filament bind 16%.
`Cc1nc2sccn2c1-c1nc(C2CC2)c(C(=O)c2ccc3c(c2)NC(=O)CO3)s1` gave TSHR ag 3%, ERK AVP block -3%, CRE-bla Fsk 2.5µM*, HEK293 cAMP ctrl -2% and Tau filament bind 17%.
For COC(=O)c1cc2sc(Cl)cc2n1CC(=O)N1CCCc2ccccc21 the results were TSHR ag inconclusive, ERK AVP block 0%, CRE-bla Fsk -5%, HEK293 cAMP ctrl inconclusive and Tau filament bind -11%.
For COc1cc(Nc2cc(C)nc3nc(C)nn23)cc(OC)c1OC the results were TSHR ag 3%, ERK AVP block -32%, CRE-bla Fsk 4µM*, HEK293 cAMP ctrl 4% and Tau filament bind -6%.
For C=C[C@@]1(C)C=C2CC[C@@H]3[C@](C)(CCC[C@@]3(C)C(=O)O)[C@H]2CC1 the results were TSHR ag -14%, CRE-bla Fsk inconclusive, HEK293 cAMP ctrl -22% and Tau filament bind 6%.
For Cc1cnc(CNc2nc(-c3ccccc3Cl)nc3ccccc23)cn1 the results were TSHR ag inconclusive, ERK AVP block -4%, CRE-bla Fsk inconclusive, HEK293 cAMP ctrl inconclusive and Tau filament bind -4%.
Screening Cc1ccc2[nH]c(-c3cccc(N)c3)cc2c1 returned TSHR ag -16%[11.4 µM], ERK AVP block 7%, CRE-bla Fsk inconclusive, HEK293 cAMP ctrl -19% and Tau filament bind 10µM*.
For O=C(Nc1sc2c(c1C(=O)O)CCCCC2)c1ccco1 the results were TSHR ag 9%, ERK AVP block 8%, CRE-bla Fsk 6%, HEK293 cAMP ctrl 12% and Tau filament bind 12%.
For Cc1nc(NCc2ccccc2)[nH]c(=O)c1CCC(C)C the results were TSHR ag inconclusive, ERK AVP block 8%, CRE-bla Fsk -15%, HEK293 cAMP ctrl inconclusive and Tau filament bind 16µM*.
For COc1ccccc1N1CCN(c2nc(N)c(C#N)c(CC#N)c2C#N)CC1 the results were TSHR ag 8%, ERK AVP block inconclusive, CRE-bla Fsk 23%, HEK293 cAMP ctrl 10% and Tau filament bind 16%.
Screening CC(C)(C)N1C(=O)[C@H]2[C@@H]3[C@H](O)[C@H](O)CC(=O)[C@H]3CC[C@H]2C1=O returned TSHR ag -3%[11.4 µM], ERK AVP block 18%[11.5 µM] and HEK293 cAMP ctrl -2%[11.4 µM].
C/C(=C\COc1cc(=O)[nH]c2ccccc12)CC[C@@H](O)C(C)(C)O was read as TSHR ag 1%, CRE-bla Fsk -11%, HEK293 cAMP ctrl -4% and Tau filament bind 40µM*.
COc1ccc(Cn2nnnc2C(C(C)C)N2CCN(c3ccccc3OC)CC2)cc1 (configuration not stated) was read as TSHR ag inconclusive, ERK AVP block -9%, CRE-bla Fsk -3%, HEK293 cAMP ctrl 13µM* and Tau filament bind -4%.
Screening CCNc1ncc2nc(-c3ccccc3)c(=O)n(C)c2n1 returned TSHR ag 1%, ERK AVP block -7%, CRE-bla Fsk inconclusive, HEK293 cAMP ctrl 5% and Tau filament bind 8%.
Screening O=C(CCCN1CCC(O)(c2cccc(C(F)(F)F)c2)CC1)c1ccc(F)cc1 returned TSHR ag -38%, ERK AVP block 17%, CRE-bla Fsk -6%, HEK293 cAMP ctrl 7% and Tau filament bind -7%.
`CCn1c(CNc2nc(-c3ccccc3)cs2)nnc1SCC(=O)NCc1ccco1` gave TSHR ag -1%[11.4 µM], ERK AVP block 3%, CRE-bla Fsk -25%, HEK293 cAMP ctrl 2% and Tau filament bind 16%.
`CC(c1ccco1)N(C(=O)CSc1ccc(Br)cc1)c1ccccn1` (configuration not stated) gave TSHR ag inconclusive, ERK AVP block 19%, CRE-bla Fsk -21%, HEK293 cAMP ctrl 25µM* and Tau filament bind 8%.
For O=c1[nH]c(CSc2nnc(-c3ccco3)n2-c2ccccc2)nc2sc3c(c12)CCC3 the results were ERK AVP block -12%, CRE-bla Fsk 10µM*, HEK293 cAMP ctrl 18% and Tau filament bind 96%.
